GLA spleen mod = qHTS Assay for Inhibitors and Activators of Human alpha-Galactosidase From Spleen Homogenate | human spleen homogenate, 4MU-alpha-Gal fluorescence, 40 min | Potency, µM (series often up to 80 µM), inactives show at the top dose activity change, negative = inhibition, hits mostly inhibitors | hit rate 0.008% among 240,000 | AID 2107, 2009;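 further: potency means the concentration at half of the fitted maximal effect; 0% = enzyme with vehicle and -100% = no enzyme basal signal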
Target sequence (P06280 32-429 limits assumed): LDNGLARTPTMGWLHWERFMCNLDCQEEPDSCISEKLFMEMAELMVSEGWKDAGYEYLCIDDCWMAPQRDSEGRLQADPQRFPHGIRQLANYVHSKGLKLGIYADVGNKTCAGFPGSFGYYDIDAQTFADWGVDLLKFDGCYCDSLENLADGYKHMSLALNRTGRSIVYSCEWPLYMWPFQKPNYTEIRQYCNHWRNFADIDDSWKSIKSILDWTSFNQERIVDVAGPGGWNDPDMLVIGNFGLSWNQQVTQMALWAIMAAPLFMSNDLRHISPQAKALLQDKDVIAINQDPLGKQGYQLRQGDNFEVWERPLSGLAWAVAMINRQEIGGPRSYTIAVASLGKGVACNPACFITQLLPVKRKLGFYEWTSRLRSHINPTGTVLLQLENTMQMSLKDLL
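Spleen homogenate 1 ug + cpd (titration) + 4-MU-alpha-D-galactopyranoside 1 mM; 37C 40 min; 50 mM citrate/phosphate pH 5.0, 0.01% Tween-20; stop pH 10; fluorescence 365/440; AC50 via Hill.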
GAA spleen mod = qHTS Assay for Inhibitors and Activators of Human alpha-Glucosidase From Spleen Homogenate | hit rate 0.006% among 240,000 | human spleen homogenate, 4-MU-alpha-glucoside fluorescence | Potency, µM (top dose mostly 79.9 µM), for inactives: top-dose activity change, negative = inhibition, usual class: inhibitors | Lysosomal alpha-glucosidase (Homo sapiens), P10253;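 further: potency means the concentration at half of the fitted maximal effect; 0% = enzyme with vehicle and -100% = no enzyme basal signal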
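Compounds were titrated against alpha-glucosidase in spleen homogenate at pH 5.0, with 1 mM 4-methylumbelliferyl substrate for 40 min at 37 C. Reactions were quenched with pH 10 NaOH/glycine and fluorescence measured.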
N370S GC mod = qHTS Assay for Inhibitors and Activators of N370S glucocerebrosidase as a Potential Chaperone Treatment of Gaucher Disease; Lysosomal acid glucosylceramidase (Homo sapiens), P04062; N370S GC spleen homogenate, 4MU-glucoside fluorescence; Potency, µM (series often up to 59.4 µM), without a hit: at the highest dose activity change, negative = inhibition, usual class: inhibitors; hit rate 0.092% among 330,000; AID 2101, 2009;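 further: potency means the concentration at half of the fitted maximal effect; 0% = full enzyme activity and -100% = no enzyme basal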
GAA glycogen mod = qHTS Assay for Inhibitors and Activators of Human alpha-Glucosidase Cleavage of Glycogen; recombinant GAA, glycogen substrate, Amplex Red glucose oxidase fluorescence; Potency, µM (highest dose often 76.4 µM), inactives show at the top dose activity change, negative = inhibition, most hits filed as inhibitors; hit rate 0.38% among 300,000;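 further: potency means the concentration at half of the fitted maximal effect; 0% = full enzyme reaction and -100% = no-enzyme basal signal; the screen sought inhibitors and activators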
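qHTS, 1536-well; enzyme 4 nM final; cpd up to 77 uM; substrate bovine liver glycogen 30 ug; 50 mM citrate/phosphate pH 5.0, 0.01% Tween-20; 37 C, 40 min; Amplex Red detection 45 min RT; Hill fit → AC50.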
GLA inh pH 4.5 = qHTS Assay for Inhibitors of Human alpha-Galactosidase at pH 4.5; Alpha-galactosidase A (Homo sapiens), P06280; purified enzyme, 4-MU-alpha-Gal fluorescence, pH 4.5; activity change, negative = inhibition, % at 105 µM; 230,000 tested, under 10 active; AID 1467, 2008;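 further: 0% = full activity with enzyme and -100% = basal without enzyme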
GAA inhib = qHTS Assay for Inhibitors of Human alpha-Glucosidase as a Potential Chaperone Treatment of Pompe Disease; AID 1466, 2008; Potency, µM (top dose mostly 76.9 µM), without a hit: at the highest dose activity change, negative = inhibition, most hits filed as inhibitors; purified human GAA, 4-MU-alpha-glucoside fluorescence; hit rate 0.005% among 200,000; Lysosomal alpha-glucosidase (Homo sapiens), P10253;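 further: potency means the concentration at half of the fitted maximal effect; plate controls were uninhibited enzyme wells for no effect and no-enzyme background for full effect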
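Fluorescence at Ex 365/Em 440 nm from 4-methylumbelliferone reported enzyme activity after 20 min at room temperature. Reactions used 4 nM enzyme and 400 uM substrate at pH 5.0; curves fitted with the Hill equation.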
The depositor's hits bear a star; ? = inconclusive; . = no result shown; [ ] = dose if it differs, or a comment. Compounds with a hit are over-represented: about 0.41% of the library has one in this group of screens. The call rests on the fitted dose curve; in most records, active means well fitted curve in the direction sought with a large enough effect; inconclusive means small, poorly fitted or top-dose-only effect, or another doubt; inactive means no such curve, though single readings can be large; an effect the other way counts as inactive or inconclusive.

SMILES	GLA spleen mod	GAA spleen mod	N370S GC mod	GAA glycogen mod	GLA inh pH 4.5	GAA inhib
CCOC(=O)c1c(CSc2ccccc2)n(C)c2cc(Br)c(OCC(O)CNC(CO)(CO)CO)cc12 (configuration not stated)	-16%	-15%	14µM*	2%	-1	-6%
COC(=O)N1C(/C=C/c2ccc3c(c2)OCO3)=Cc2ccccc2C1CC(C)=O (configuration not stated)	6%[17.5 µM]	5%[17.4 µM]	1%[12.8 µM]	.	5	.
CC(=O)Oc1ccc(-c2csnn2)cc1	4%	9%	4%	-8%	-9	1%
O=C(CN1CCN(S(=O)(=O)c2ccc(F)cc2)CC1)c1ccc(O)c(O)c1	-7%	-10%	?	10%	-12	?
COc1cc(CNc2ccc3[nH]c(=O)[nH]c3c2)cc(Cl)c1OCc1ccccc1F	.	.	.	-29%[76.3 µM]	.	.
COc1ccccc1NC(=S)N(CCCN1CCOCC1)Cc1cn(C)c2ccccc12	-2%	-1%	?	-4%	7	-11%
O=[N+]([O-])c1cc(Cl)ccc1N1CCN(c2ccccc2O)CC1	-5%	-6%	-10%	8.8µM*	5	-1%
Cc1nnsc1C(=O)NNS(=O)(=O)c1ccccc1	6%	0%	-9%	28µM*	13	1%
C=C1C(=O)OC(CCCCCCCC)C1C(=O)O (configuration not stated)	3%	3%	-6%	.	.	.
CC(=O)Nc1ccn(C2OC(C(COC(C)=O)NC(=O)C(Cc3ccccc3)NC(=O)OC(C)(C)C)C(OC(C)=O)C2OC(C)=O)c(=O)n1 (configuration not stated)	-1%	9%	-1%	.	.	.
CCOC(=O)Nc1ccc2c(c1)Nc1ccccc1S2	0%	2%	-5%	14µM*	-8	-10%
COc1ccc(-c2[nH]c(-c3ccc(C)cc3)nc2SCC(=O)NCC2CCCO2)cc1 (configuration not stated)	.	.	.	15%[76.3 µM]	.	.
O=Cc1c(NCc2ccco2)nc2ccccn2c1=O	0%	4%	-11%	-5%	-9	-1%
COc1ccc(C2C=C(c3ccccc3)Nc3nc(NC(=O)/C=C/c4ccc(F)cc4)nn32)cc1 (configuration not stated)	.	.	.	15%[76.3 µM]	.	.
Nc1nc(-c2ccccc2)c(N=Nc2ccccc2Cl)s1	-4%	-7%	10µM*	3%	-7	-8%
C=C(C)C(=O)OCCOCC	0%	3%	-17%	.	.	.
O=C1CC(c2ccc(O)c(O)c2)Oc2c1ccc(O)c2O (configuration not stated)	-1%	-2%	-6%	11µM*	3	.
CCOc1ccc(NC(=O)Nc2cccs2)cc1	3%	-2%	7%	20µM*	-3	-4%
O=C(CNC(=S)N(CCCN1CCOCC1)Cc1cccs1)NC1CCCCCCC1	4%	6%	4µM*	7%	-4	-4%
C/C(=N\N1CCN(C2c3ccccc3-c3ccccc32)CC1)c1ccncc1	-12%	5%	1%	28µM*	3	?
CCCc1cc(=O)[nH]c(Nc2ccc(O)cc2)n1	5%	-2%	-12%	28µM*	0	-24%
CC(=C/c1ccccc1)/C=N/n1c(-c2ccco2)n[nH]c1=S	-4%	-1%	21%	25µM*	-13	-15%
C=CCNC(=S)NN=C1CCCCCCC1	4%	-7%	0%	35µM*	-2	10%
C(=N\N1CCN(C2c3ccccc3-c3ccccc32)CC1)/c1ccncc1	-2%	-5%	-12%	-10%	-6	2%
CN=c1scc(-c2ccco2)n1/N=C/c1ccc(O)c(O)c1	-8%	-5%	-23%	5.6µM*	-1	-11%
SMILES	GLA spleen mod	GAA spleen mod	N370S GC mod	GAA glycogen mod	GLA inh pH 4.5	GAA inhib
CC(C)(C)OC(=O)NS(=O)(=O)Nc1ccccc1Br	2%	5%	6%	.	.	.
Cc1cc(C)cc(N(CC(=O)NC2CCCC2)S(=O)(=O)c2c(C)[nH]c(=O)[nH]c2=O)c1	8%	2%	3.5µM*	6%	2	.
COc1ccccc1OCC(=O)Nc1c(C(=O)c2ccc(F)cc2)oc2ccccc12	.	.	.	1%[76.3 µM]	.	.
Clc1ccc(-n2c(Cc3ccccc3)nnc2SCc2nc(-c3cccs3)no2)cc1	.	.	.	-5%[76.3 µM]	.	.
Cc1ccn2c(Nc3ccc4c(c3)OCO4)c(-c3ccc(C)o3)nc2c1	.	.	.	4µM*	.	.
COc1ccc(-c2nnc3n2N=C(c2ccccc2OC)CS3)cc1	3%	5%	5%	.	.	.
O=C(CSc1n[nH]c(-c2ccccc2)n1)c1ccc(O)c(O)c1	0%	-15%	-2%	10µM*	-9	-5%
Oc1cccc(/C=N/Nc2cc(N3CCCC3)nc(N3CCCC3)n2)c1	-5%	-7%	-18%	-3%	-1	1%
CCOC(=O)C1CCCN(Cc2nc(N)nc(Nc3ccccc3)n2)C1 (configuration not stated)	6%	5%	-12%	4µM*	3	?
CC(C)N1C(=O)CC(Nc2ccc(N3CCOCC3)cc2)C1=O (configuration not stated)	1%	-2%	.	25µM*	-13	-6%
Cc1noc(/C=C/c2cccs2)c1S(=O)(=O)N1CCC(C(=O)NCc2ccccc2Cl)CC1	.	.	.	-1%[76.3 µM]	.	.
CCCc1ccc2oc(C(=O)NCCN3CCCC(O)C3)c(C)c2c1 (configuration not stated)	.	.	16µM*	.	.	.
O=C(O)C1OC(Oc2cc3oc(-c4ccccc4)cc(=O)c3c(O)c2O)C(O)C(O)C1O (configuration not stated)	-2%	-4%	22%	6.3µM*	2	2%[15.4 µM]
CCC(C)C(NC(=O)OC(C)(C)C)C(=O)NC1COC2CC(n3ccc(=O)[nH]c3=O)OC12 (configuration not stated)	0%	-5%	-4%	.	.	.
CC[C@H](C)[C@H](NC(=O)[C@H](CO)NC(=O)[C@H](CC(C)C)NC(=O)[C@H](CO)NC(=O)[C@@H]1CCCN1C(=O)[C@H](CC(N)=O)NC(=O)[C@@H](N)CC(=O)O)C(=O)N[C@@H](CC(=O)O)C(=O)N[C@@H](CC(C)C)C(=O)N[C@H](C(=O)N[C@@H](Cc1ccccc1)C(=O)N[C@@H](Cc1cnc[nH]1)C(=O)N[C@@H](CC(C)C)C(=O)N[C@@H](CC(C)C)C(=O)N[C@@H](CCCNC(=N)N)C(=O)N[C@H](C(=O)N[C@@H](CC(C)C)C(=O)N[C@@H](CC(C)C)C(=O)N[C@@H](CCC(=O)O)C(=O)N[C@@H](CC(C)C)C(=O)N[C@@H](C)C(=O)N[C@@H](CCCNC(=N)N)C(=O)N[C@H](C(=O)N[C@@H](CCC(N)=O)C(=O)N[C@@H](CO)C(=O)N[C@@H](CCC(N)=O)C(=O)N[C@@H](CCCNC(=N)N)C(=O)N[C@@H](CCC(=O)O)C(=O)N[C@@H](CCCNC(=N)N)C(=O)N[C@@H](C)C(=O)N[C@@H](CCC(=O)O)C(=O)N[C@@H](CCC(N)=O)C(=O)N[C@@H](CC(N)=O)C(=O)N[C@@H](CCCNC(=N)N)C(=O)N[C@H](C(=O)N[C@H](C(=O)N[C@@H](Cc1ccccc1)C(=O)N[C@@H](CC(=O)O)C(=O)N[C@@H](CO)C(=O)N[C@H](C(N)=O)C(C)C)[C@@H](C)CC)[C@@H](C)CC)[C@@H](C)O)[C@@H](C)O)[C@@H](C)O	17%	7%	-4%	.	.	.
Cc1c(N=Cc2c(O)n(C)c(=O)c3ccccc23)c(=O)n(-c2ccccc2)n1C	-3%	-6%	2%	-12%	6	?
O=C(O)c1cc2c(ccc3ccccc32)o1	40µM*	-12%	?	28%	6	-2%
CC(C)c1ccc(C(=O)Nc2ccc(-c3nc4ccccc4s3)c(Cl)c2)cc1	.	.	.	1%[76.3 µM]	.	.
Cc1noc(C)c1C(=O)NNc1ccc(C(C)C)cc1	14%	12%	9%	40µM*	8	-5%
NC(=NCCCCCCN=C(N)/N=C(\N)Nc1ccc(Cl)cc1)/N=C(\N)Nc1ccc(Cl)cc1	-23%	3%	6.3µM*	4%[76.3 µM]	-3	.
COc1ccc(-n2cc(CNCCc3ncc(C)[nH]3)c(-c3ccccc3Cl)n2)cc1	0%	-2%	-4%	7.1µM*	4	-3%
